# Tau fluor counter: counter-screen for tau fibril formation inhibitors; actives 0.93% (n = 280,000); tau K18 P301L Alexa594 fluorescence, heparin fibrillization; Potency, µM (highest dose often 57.7 µM); AID 1463; further: nearly all actives have a fitted effect of over 55% in size
#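 Human tau K18 P301L (15 uM unlabeled, 0.24 uM Alexa 594-labeled) in 100 mM sodium acetate pH 7 with 20 uM heparin, 6 hr at 37 C. ThT 30 uM added, 1 hr ambient; Alexa 594 FP and total fluorescence read at 555/632 nm.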
# JMJD2E inh: blocks human JMJD2E demethylase activity | B2RXH2 | actives 1.6% (n = 230,000) | JMJD2E catalytic domain, FDH-coupled NADH fluorescence (FDH is formaldehyde dehydrogenase) | AID 2147 | Potency, µM (top dose mostly 57.1 µM), most hits filed as inhibitors; active means well fitted inhibition curve with a large enough effect, not every such curve was filed as active; inconclusive means small, poorly fitted or top-dose-only effect, or another doubt; inactive means no such curve, though single readings can be large or run the other way; further: nearly all actives have a fitted effect of over 50% in size
# Lamin A splicing: LMNA splicing modulation | HeLa LMNA splicing GFP/RFP minigene ratio, 48 h | Potency, µM (series often up to 46.1 µM), most hits filed as inhibitors | actives 0.01% (n = 200,000) | AID 1487; active means well fitted inhibition curve with a large enough effect in the signal ratio, with a control signal flat, not every such curve was filed as active; inconclusive means small, poorly fitted or top-dose-only effect, or effect the other way, or a change in a side signal; the % refers to the signal ratio
#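 Read-out is the ratio of GFP to DsRed2 object intensity, acquired by 488 nm laser-scanning cytometry on HeLa lamin A-EGFP minigene reporter cells. Compound incubation 48 hrs at 37 °C in Opti-MEM with 2% FBS; DMSO 0.5% final.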
# Tau fibril FP: inhibitors of human tau fibril formation | P10636 | K18 P301L tau heparin fibrillization, Alexa594 FP, 6 h | Potency, µM (doses to about 57.7 µM), actives largely listed as inhibitors | actives 0.39% (n = 280,000) | AID 1468; further: nearly all actives have a fitted effect of over 55% in size
#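 Quantitative HTS format: compounds meet 15 uM recombinant K18 P301L tau and Alexa 594-tau tracer in 100 mM sodium acetate pH 7; 20 uM heparin triggers fibrillization at 37 C over 6 hr; FP gives the signal.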
# Tau ThT inhib: blocks human tau fibril formation measured by thioflavin T; recombinant tau K18 P301L (four-repeat tau fragment), heparin-induced fibrillization, ThT fluorescence; Potency, µM (doses to about 57.4 µM), hits mostly inhibitors; actives 2.1% (n = 270,000); AID 1460; further: nearly all actives have a fitted effect of over 55% in size
#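 Tau K18 P301L fragment (15 uM unlabeled plus 0.24 uM Alexa 594-labeled) in 100 mM sodium acetate pH 7 with compound, fibrillization induced by 20 uM heparin for 6 hr at 37 C. Thioflavin T (30 uM) added, fluorescence read after 1 hr (ex 450, em 510 nm).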
# CBFb RUNX1 block: CBF-beta/RUNX1 interaction disruption. AlphaScreen CBFb-His/RUNX1-biotin binding, biochemical. Potency, µM (highest dose often 59.8 µM), hits mostly inhibitors. 230,000 tested, under 10 active
# Target sequence (Q01196 whole entry, looked up): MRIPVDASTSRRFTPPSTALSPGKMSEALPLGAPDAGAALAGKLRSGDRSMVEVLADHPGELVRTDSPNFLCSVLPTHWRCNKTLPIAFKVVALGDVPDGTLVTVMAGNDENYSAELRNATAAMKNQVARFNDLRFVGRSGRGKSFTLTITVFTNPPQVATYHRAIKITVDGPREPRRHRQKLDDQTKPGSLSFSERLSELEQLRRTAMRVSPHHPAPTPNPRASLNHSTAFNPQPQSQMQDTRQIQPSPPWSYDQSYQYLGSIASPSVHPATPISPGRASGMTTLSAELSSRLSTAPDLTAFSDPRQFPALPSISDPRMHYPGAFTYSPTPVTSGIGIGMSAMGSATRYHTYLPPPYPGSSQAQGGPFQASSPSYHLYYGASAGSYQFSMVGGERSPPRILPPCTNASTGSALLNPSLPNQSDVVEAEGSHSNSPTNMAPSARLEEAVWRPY
# Target sequence (Q13951 whole entry, looked up): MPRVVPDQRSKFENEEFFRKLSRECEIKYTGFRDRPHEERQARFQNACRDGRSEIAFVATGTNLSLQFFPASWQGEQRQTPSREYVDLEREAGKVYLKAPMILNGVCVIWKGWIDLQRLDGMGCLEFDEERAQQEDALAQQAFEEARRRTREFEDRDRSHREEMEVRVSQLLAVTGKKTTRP
#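 AlphaScreen binding: CBFb-His and RUNX1-biotin (30 nM each) preincubated 20 min, compound added for 15 min, then nickel and streptavidin beads for 90 min, all at room temperature. Disruption of the interaction by any mechanism counts as activity.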
# Numbers stand for hits; . = inactive; ? = inconclusive; / = not tested or not shown; ! = a repeat was not active; [ ] = another dose, or the depositor's remark. A selection: hits, their analogues and other compounds. The true share with any hit is near 3.2%. Unless noted, the call rests on the fitted dose curve; in most records, active means well fitted curve in the direction sought with a large enough effect; inconclusive means small, poorly fitted or top-dose-only effect, or another doubt; inactive means no such curve, though single readings can be large; an effect the other way counts as inactive or inconclusive.
SMILES,Tau fluor counter,JMJD2E inh,Lamin A splicing,Tau fibril FP,Tau ThT inhib,CBFb RUNX1 block
COc1ccc(-n2nc3c(N4CCCC(C(=O)NCc5ccc(C)cc5)C4)nnc(C)c3c2C)cc1 (centres undefined),.,/,?,.,?,/
Cc1ccc(-c2csc(CC(N)=O)n2)cc1,.,.,.[9.22 µM],.,.,.
CC(=O)Nc1ccc(SCC(c2ccccc2)N2CCN(C)CCC2=O)cc1 (centres undefined),/,/,/,/,/,.
CCCOC(=O)c1c(N)sc2c1CCC2,.,.,.,.,?,.
COc1ccccc1-c1cc(=O)c2cc(O)ccc2o1,.,.,/,.,.,.
C[C@@H]1COC(=O)O1,/,/,/,/,/,.
O=Cc1ccc(-n2cncn2)cc1,.,7.1µM,/,.,.,.
CCOc1ccc(NC2=C(OC)C(=O)c3ccccc3C2=O)cc1,?,14.1µM,?,?,10µM,/
CCOc1ccccc1NS(=O)(=O)c1ccc(N2CCCCS2(=O)=O)cc1,.,/,?,.,.,/
CC1=NN(c2nc(-c3ccc(C)cc3)cs2)C(=O)C1N=Nc1ccc(C(N)=O)cc1 (centres undefined),?,.,?,.,2.8µM,?
Cc1cccc(OCC(=O)Nc2ccccc2C(=O)OCc2cc(=O)n3nc(C)sc3n2)c1,.,/,.,.,.,/
O=C(O)c1ccc(COc2ccc(/C=N/NC(=O)c3cccs3)cc2)cc1,.,.,.,.,?,.
COc1ccccc1NC(=S)NNC(=O)c1nn(C)c(C)c1Br,.,7.9µM,.,.,?,?
CC(C)Cn1cc(C(=O)NCc2cccs2)c2c3ccccc3n(C)c2c1=O,.,.,.,.,10µM,.
Fc1cccc(F)c1/C=N/NC(=S)Nc1cccnc1,.,.,?,.,.,.
CC(=O)Nc1ccc(-c2csc(NNC(=O)c3ccc(C)cc3)n2)cc1,?,.,.[9.22 µM],?,11µM,.
Cc1[nH]c2ccccc2c1/C=N/Nc1ccc(F)cc1F,?,?,.,.,13µM,.
O=C(Nc1cccc(C(F)(F)F)c1)Nc1ccc(N2CCCC2)c(S(=O)(=O)Nc2ccccc2Cl)c1,2.5µM[quencher],?,?,?,?,.
CC(=O)Nc1ccn(C2CC3OCC(NC(=O)C(NC(=O)OC(C)(C)C)C(C)OCc4ccccc4)C3O2)c(=O)n1 (centres undefined),/,/,/,/,/,.
Cc1nc(NCc2ccccc2)c2nc(-c3ccccc3)n(CC(C)(C)CN(C)C)c2n1,.,?,/,.,.,.
Cc1cc(NC(=O)c2ccc([N+](=O)[O-])o2)ccc1NC(=O)c1ccco1,.,.,/,.,14µM,.
C=CCN1CCc2c(cc(O)c(O)c2Cl)C(c2ccccc2)C1 (centres undefined),.,13µM,?,.,?,.
Cc1nc(S/C(=C/c2ccc(-c3ccc(Cl)cc3)o2)C(=O)O)n[nH]1,?,.,.,.,2µM,.
CCOC(=O)c1cc(-c2ccc(/C=C3/C(=O)NC(=O)C(C#N)=C3C)o2)ccc1Cl,?,?,.,.,?,.
O=C(Nc1ccc(-c2cc(C(F)(F)F)nn2-c2ccccc2)cc1)c1cccc(F)c1,?,/,/,?,.,/
SMILES,Tau fluor counter,JMJD2E inh,Lamin A splicing,Tau fibril FP,Tau ThT inhib,CBFb RUNX1 block
CCN1C(=O)/C(=C2\C=Cc3ccccc3N2CC)SC1=S,?,.,.,.,6.3µM,?
Oc1ccc(NCc2ccccc2OCc2ccccc2Cl)cc1,15.8µM[quencher],/,/,.,28.2µM,/
CCN(Cc1ccccc1)C(=O)Cn1c(=O)n(-c2ccc(Cl)cc2)c(=O)c2c(C)c(C)sc21,.,/,/,.,.,/
COC(=O)c1c(-c2cccs2)csc1NC(=O)c1ccc(OC)c(OC)c1,.,/,.,?,?,/
COc1ccc(CNC(=O)C(C#N)c2nc3ccccc3nc2N2CCN(C)CC2)cc1 (centres undefined),.,.,.,.,16µM,.
CC1(C)CCC2=C(O1)c1ccccc1C(=O)C2=O,.,3.5µM!,?,?,13µM,?
O=C1NNC(c2ccccc2)=N/C1=C\c1ccco1,?,.,.,?,17.8µM,?
CC1=NC(=O)C(N=Nc2cccc(C(=O)O)c2)N1c1ccccc1 (centres undefined),.,.,.,.,16µM,.
OCCN(CCO)c1ccc(C(c2ccccc2Cl)c2ccc(N(CCO)CCO)cc2Cl)c(Cl)c1,11µM[quencher],.,?,.,?,.
Cc1ccc(Cn2c(C)c3cnn(CC(=O)N4CCN(c5cc(C)ccc5C)CC4)c(=O)c3c2C)cc1,.,/,/,.,.,/
COc1ccc(NC(=O)CCSc2nc(-c3ccc(OC)cc3)cc(C(F)(F)F)n2)cc1,.,/,/,?,.,/
CCCCCCCCCCN1CCOCCOCCN(CCCCCCCCCC)CCOCCOCC1,/,/,/,/,/,.
CC(C)(C)C(=O)c1sc2nc(-c3cccs3)cc(C(F)(F)F)c2c1N,.,6.31µM,.,.,?,.
Oc1cc2c(c(Cl)c1O)CCNC[C@H]2c1ccccc1,.,13µM,/,.,?,.
COc1ccccc1N1CCN(S(=O)(=O)CCNC(=O)Cc2ccc(Cl)cc2)CC1,.,/,.,.,.,/
CCOCCCNC(=O)N1CCN(S(=O)(=O)c2ccc3c(ccn3C)c2)CC1,.,/,.,.,.,/
CC1=NC(=O)C(N=Nc2ccccc2C(=O)O)N1c1ccccc1 (centres undefined),.,.,.,.,5µM,?
COc1cc(C2C3=C(Nc4nc(N)[nH]c(=O)c42)c2ccccc2C3=O)ccc1O (centres undefined),.,.,/,.,11µM,.
Oc1ccc(-c2n[nH]c(C(F)(F)F)c2-c2ccccc2)c(O)c1,?,.,/,.,.,.
COc1ccc(C(Nc2cc(C)ccn2)c2ccc3ccc(C)nc3c2O)cc1 (centres undefined),?,?,/,.,/,.
C[C@@]12C=Cc3occc3[C@H]1CC[C@@]13C[C@@H](CC[C@H]12)[C@@](O)(CO)C3,/,/,/,/,/,.
Cc1ccc(O)c(N=Cc2sc3ccccc3c2Cl)c1,.,25.1µM,?,.,?,.
Fc1c(F)c(F)c(/C=N/NC(=S)Nc2cccnc2)c(F)c1F,.,.,/,.,.,.
COC(=O)c1c(-c2cccs2)csc1NC(=O)c1ccc(C)cc1,.,/,.,?,32µM,/
COc1ccccc1-c1c(-c2ccc(O)cc2O)n[nH]c1C(F)(F)F,8.91µM[quencher],.,/,.,.,.
COc1cccc([C@@H]2Oc3ccc(Br)cc3C[C@H]2OC(=O)N[C@H]2CCCc3ccccc32)c1,.,.,/,.,.,?
COc1cccc(CNCCO)c1OCc1ccc(Cl)cc1,.,.,/,.,.,.
COCCNC(=O)c1ccc(-n2c(-c3ccccc3)cc3c2CCCCC3)cc1,?,/,?,25µM,.,/
C=CC(C1=CC(=O)C(OC)=C(OC)C1=O)c1ccccc1 (centres undefined),25.1µM[quencher],?,?,?,12.6µM,/

# Bioassay records: PubChem BioAssay, National Center for Advancing Translational Sciences (NCATS)
